Reference: PubChem BioAssay (NCI)
This is part of a sample that, as a whole, favours compounds with a hit. Of some 79,000 tested, about 15% had one in any assay. Active and inactive are the calls of the source. No stated cut-off is given here; in the data, active means growth inhibition above about 70%; inactive means the rest.

Experiment: NCI Yeast Anticancer Drug Screen. Data for the bub3 strain (AID 167)
Details: S. cerevisiae bub3 mutant strain, at 50.0 µM, stronger effect = higher value
Outline: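 Compounds were applied to a genetically altered yeast strain carrying a cell-cycle control defect. Growth inhibition was scored against vehicle-treated controls.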

Q: Which growth inhibition does the source give for `CCOC(=O)C(NC(=O)c1cccc(Cl)c1)(N1CCN(c2cc3c(cc2F)c(=O)c(C(=O)O)cn3CC)CC1)C(F)(F)F` (stereo unspecified) here?
A: -16.8% (inactive)

Q: For `COc1cc(OC)c(OC)cc1/C=N/N=C(\N)NO`, which growth inhibition is on record?
A: -13.1% (inactive)

Q: With `Clc1ccc(C2=NCCO2)cc1` as the molecule, how does the growth inhibition read?
A: 4.85% (inactive)

Q: For `C[N+]1(C)CC2C3C=C(I)C(C3)C2C1` (stereo unspecified), which growth inhibition is on record?
A: 11.9% (inactive)

Q: With `BrCCCCCCCCCBr` as the molecule, how does the growth inhibition read?
A: -16.6% (inactive)

Q: With `CCCCCCCCCCCCCCCCSC(=N)N` as the molecule, how does the growth inhibition read?
A: 40% (inactive)

Q: For `CCC(CC)CC1CCCCC1O` (stereo unspecified), which growth inhibition is on record?
A: -48.7% (inactive)

Q: For `COc1cc2ccc3c(c2cc1OC)CCc1cn[nH]c1-3`, which growth inhibition is on record?
A: 11.8% (inactive)

Q: For `CN1CCC(CN)(c2ccccc2)CC1`, which growth inhibition is on record?
A: 9.7% (inactive)

Q: With `O=C(OC1CCC(c2ccccc2)C1)c1cc([N+](=O)[O-])cc([N+](=O)[O-])c1` (stereo unspecified) as the molecule, how does the growth inhibition read?
A: 44.3% (inactive)

Q: Which growth inhibition does the source give for `C=CCOC(=O)NC(CCC(=O)O)C(=O)O` (stereo unspecified) here?
A: 3.4% (inactive)

Q: For `COc1ccc(N=Nc2c(C)nn(C(=O)c3ccncc3)c2C)cc1`, which growth inhibition is on record?
A: 11.4% (inactive)

Q: For `O=C(O)c1cc(=O)[nH]c2ccccc12`, which growth inhibition is on record?
A: 1.7% (inactive)

Q: For `Cc1ccc(S(=O)(=O)NC(Cc2ccccc2)C(=O)NCc2cccnc2)cc1` (stereo unspecified), which growth inhibition is on record?
A: -4.1% (inactive)

Q: With `CCCCCCCCCCCCCCCCCCOCCCCCC` as the molecule, how does the growth inhibition read?
A: -10.3% (inactive)

Q: Which growth inhibition does the source give for `CN(C)NC(=O)Nc1cccc2ccccc12` here?
A: -26.9% (inactive)

Q: With `N#C/C(=C/N1CCNC1=S)C(N)=O` as the molecule, how does the growth inhibition read?
A: -2.8% (inactive)

Q: Which growth inhibition does the source give for `COC(=O)Cc1nn2c(nc1=O)sc1ccc3ccccc3c12` here?
A: -3.8% (inactive)

Q: For `CC(=O)OCC(=O)c1ccccc1`, which growth inhibition is on record?
A: 30.5% (inactive)

Q: With `O=C1C2C=CC(n3[nH]c(=O)n(Cc4ccccc4)c3=O)CC2C(=O)N1c1ccc(Br)cc1` (stereo unspecified) as the molecule, how does the growth inhibition read?
A: 4.15% (inactive)

Q: Which growth inhibition does the source give for `COc1ccc(/C=N/NC(=O)c2ccccc2OC)cc1` here?
A: -10.8% (inactive)

Q: For `CNc1ccc2c(c1)C(=O)c1ccccc1-2`, which growth inhibition is on record?
A: 1.35% (inactive)

Experiment: NCI Yeast Anticancer Drug Screen. Data for the mlh1 rad18 strain (AID 175)
Details: S. cerevisiae mlh1 rad18 strain growth inhibition; at 50.0 µM; stronger effect = higher value
Outline: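 Compound-treated yeast growth, normalised to vehicle controls. Strain bears defined DNA repair mutations.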

Q: Which growth inhibition does the source give for `O=C(O)CCC(=O)CC1CCCCC1` here?
A: 28.2% (inactive)

Q: With `Nc1nc(Br)nc2ncn(C3CC(O)C(CO)O3)c12` (stereo unspecified) as the molecule, how does the growth inhibition read?
A: -4.9% (inactive)

Q: Which growth inhibition does the source give for `Cc1ccc(S(=O)(=O)NCNS(=O)(=O)c2ccc(C)cc2)cc1` here?
A: -35.6% (inactive)

Q: With `COC1CCC(/C(C#N)=C/C2CCC(OC)C(OC)C2)CC1` (stereo unspecified) as the molecule, how does the growth inhibition read?
A: 63% (inactive)

Q: Which growth inhibition does the source give for `CC(C)=CCc1ccc2c(c1)CCCN2C` here?
A: 1.15% (inactive)

Q: With `CCCCSC(CC(O)C(O)COC(=O)c1ccc([N+](=O)[O-])cc1)SCCCC` (stereo unspecified) as the molecule, how does the growth inhibition read?
A: -5.85% (inactive)

Q: With `COc1ccc(CC(C)SC(CC(=O)O)C(=O)O)cc1` (stereo unspecified) as the molecule, how does the growth inhibition read?
A: -8.2% (inactive)

Q: Which growth inhibition does the source give for `COc1ncnc2ncn(C)c12` here?
A: 0.2% (inactive)

Q: With `OC(CNc1ncccn1)(Cc1ccccc1)Cc1ccccc1` as the molecule, how does the growth inhibition read?
A: 21.2% (inactive)

Q: With `Nc1nc(N)nc(-c2cc(Br)c(N)c(Br)c2)n1` as the molecule, how does the growth inhibition read?
A: -8.25% (inactive)

Q: For `O=P(O)(OCCOc1ccccc1)OCCOc1ccccc1`, which growth inhibition is on record?
A: -12.8% (inactive)

Q: For `CN(C)C=Nc1cccc2c1NSN2`, which growth inhibition is on record?
A: 33.1% (inactive)

Q: For `COC1OC2COC(c3ccccc3)OC2C(NC(C)=O)C1OC(C)=O` (stereo unspecified), which growth inhibition is on record?
A: -13.1% (inactive)

Q: For `CCOC(=O)O/C(C)=C\c1ccccc1Cl`, which growth inhibition is on record?
A: 5.7% (inactive)

Q: For `CNc1ncc(-c2nnnn2-c2ccccc2)c(CN(C)C)n1`, which growth inhibition is on record?
A: 25.2% (inactive)

Q: For `Nc1nc(-c2ccc(-c3ccccc3)cc2)cc(=O)[nH]1`, which growth inhibition is on record?
A: -25.8% (inactive)

Q: With `O=C1c2ccccc2C(=O)N1/N=C1/SC(=Nc2ccccc2)C(=Nc2ccccc2)N1c1ccccc1` as the molecule, how does the growth inhibition read?
A: 20.1% (inactive)

Q: Which growth inhibition does the source give for `C/C(=N/NC(N)=O)c1cn[nH]c1C` here?
A: 11.8% (inactive)

Q: Which growth inhibition does the source give for `CCOC(=O)C(NC(=O)c1cccc(Cl)c1)(N1CCN(c2cc3c(cc2F)c(=O)c(C(=O)O)cn3CC)CC1)C(F)(F)F` (stereo unspecified) here?
A: -23.6% (inactive)

Q: Which growth inhibition does the source give for `COc1cc(OC)c(OC)cc1/C=N/N=C(\N)NO` here?
A: -10.4% (inactive)

Q: With `Clc1ccc(C2=NCCO2)cc1` as the molecule, how does the growth inhibition read?
A: -26.3% (inactive)

Q: Which growth inhibition does the source give for `C[N+]1(C)CC2C3C=C(I)C(C3)C2C1` (stereo unspecified) here?
A: 26.1% (inactive)

Q: Which growth inhibition does the source give for `BrCCCCCCCCCBr` here?
A: 29.1% (inactive)

Q: Which growth inhibition does the source give for `CCCCCCCCCCCCCCCCSC(=N)N` here?
A: 38% (inactive)

Q: Which growth inhibition does the source give for `CCC(CC)CC1CCCCC1O` (stereo unspecified) here?
A: -11.9% (inactive)

Q: Which growth inhibition does the source give for `COc1cc2ccc3c(c2cc1OC)CCc1cn[nH]c1-3` here?
A: 9.45% (inactive)

Q: With `CN1CCC(CN)(c2ccccc2)CC1` as the molecule, how does the growth inhibition read?
A: 11.3% (inactive)

Q: With `O=C(OC1CCC(c2ccccc2)C1)c1cc([N+](=O)[O-])cc([N+](=O)[O-])c1` (stereo unspecified) as the molecule, how does the growth inhibition read?
A: 58.1% (inactive)

Q: Which growth inhibition does the source give for `C=CCOC(=O)NC(CCC(=O)O)C(=O)O` (stereo unspecified) here?
A: 21% (inactive)
